Results as given in PubChem BioAssay (NCI).
The panel holds about 83,000 compounds, 20% with a hit somewhere; the sample as a whole holds those more often.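 Cells were grown in 96-well plates and exposed to the test compound at a single concentration for 48 hours; results are reported as percent growth, with values below 10 considered active.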 Values without a mark were called inactive. The source made the active and inactive calls.

Key:
Assay in all cases: NCI-60 one-dose screen, 48 h (100 = growth as untreated, 0 = no growth, -100 = all killed)
Settings in all cases: 10 µM unless noted
T-47D breast = test system: T-47D breast
BT-549 breast = test system: BT-549 breast
MDA-MB-435 melanoma = test system: MDA-MB-435 melanoma
SW-620 colon = test system: SW-620 colon
MCF7 breast = test system: MCF7 breast
HCT-116 colon = test system: HCT-116 colon
HCC-2998 colon = test system: HCC-2998 colon
KM12 colon = test system: KM12 colon

Compound | growth (T-47D breast) | growth (BT-549 breast) | growth (MDA-MB-435 melanoma) | growth (SW-620 colon) | growth (MCF7 breast) | growth (HCT-116 colon) | growth (HCC-2998 colon) | growth (KM12 colon)
C/C(=N\Nc1ccccc1)c1ccc(NC2=CC(=O)c3ccccc3C2=O)cc1 | 38.8% | 76.3% | -80.3% (active) | 48.4% | 30.4% | 51% | 77.9% | 43.7%
O=C(Nc1ccc(Nc2ccncc2)cc1)c1ccc(Nc2ccnc3ccc([N+](=O)[O-])cc23)cc1 | 122% | 107% | 104% | 105% | 91.9% | 97% | 76.7% | 90.1%
COc1ccc(C(=O)/C=C/c2ccccc2)cc1S(N)(=O)=O | 77.6% | 75.2% | 96.5% | 25.8% | 25% | 13.4% | 95.2% | 38%
N#Cc1nn(-c2cc(=O)[nH]c3ccc(Br)cc23)c(N)c1C#N | 56.1% | 85.1% | 95.5% | 83.5% | 104% | 85.7% | 78.5% | 109%
CCOc1ccc(/C=C/C(=O)c2cccc(OCCCOc3cccc(C(=O)/C=C/c4ccc(OCC)cc4)c3)c2)cc1 | 63.4% | 92.1% | 79.7% | 98% | 84.5% | 81.7% | 94.9% | 93%
CCn1cc(C(=O)O)c(=O)c2cc(F)c(N3CCN(CC(=O)Nc4ccccc4)C(C)C3)c(F)c21 (stereo not given) | 95.4% | 106% | 97.1% | 105% | 92.7% | 99.9% | 99.9% | 99.9%
CS(=O)/C(C#N)=C\C=C\c1cccc(Cl)c1 (stereo not given) | 16.5% | 9.95% (active) | 5.01% (active) | 14.9% | 12.9% | -28.1% (active) | -31.1% (active) | 12.5%
CCOC(=O)CC[C@H](NC(=O)c1ccc(N(C)Cc2cnc3nc(N)nc(N)c3n2)c2ccccc12)C(=O)OCC | 53.9% | 51.1% | 37.4% | 22% | 18.4% | 20.4% | 35.6% | 23.8%
Cc1cccc(-c2nc(C(C)C)sc2-c2ccnc(NCCCNS(=O)(=O)c3ccc(Cl)cc3)c2)c1 | 52.5% | 74.8% | 80% | 56.6% | 53.8% | 54.4% | 75.2% | 58.1%
O=C(CN1C(=O)S/C(=C\C(Cl)=C\c2ccccc2)C1=O)NC1CCS(=O)(=O)C1 (stereo not given) | 15.7% | 76.5% | 66.2% | 22.6% | 13.7% | 5.67% (active) | 103% | 65.4%
CCN(CC)C(=O)C1=C(C)NC(=O)NC1c1ccc2c(c1)OCO2 (stereo not given) | 104% | 111% | 108% | 105% | 97.4% | 110% | 114% | 112%
COCCn1cc(-c2nc(-c3cc4cccnc4n3C)cs2)c2ccccc21 | -36.7% (active) | 24.9% | 6.84% (active) | 28.9% | 6.6% (active) | 23.5% | 57.8% | 4.96% (active)
CN(C)/C(N)=N/N=C(\c1ccccc1)c1ccccn1 | 110% | 99.8% | 113% | 104% | 105% | 89.5% | 94.3% | 99.1%
CC[C@@H](C(=O)[C@@H](C)[C@@H](O)[C@H](C)[C@@H]1O[C@@H]([C@@H](CC)C(=O)ONC(=O)c2ccccc2O)CC[C@@H]1C)C1O[C@]2(C=CC(=O)[C@]3(CC[C@@](C)([C@H]4CC[C@](O)(CC)[C@H](C)O4)O3)O2)[C@H](C)C[C@@H]1C (stereo not given in full) | 12.4% | 36.2% | 63% | 40.8% | 17.8% | 36.7% | 58.7% | 51.3%
C[C@H](c1nc2ccc(C#N)cc2[nH]1)[C@H]1CC[C@H]2[C@@H]3CCC4=CC(=O)CC[C@]4(C)[C@H]3CC[C@]12C | 29.4% | 58.9% | 84.2% | 89.1% | 59.5% | 49.7% | 67.4% | 68.9%
CC(C)(C)c1ccc(C(=O)N/N=C/c2ccc(O)cc2O)cc1 | 33.1% | 32% | 34.3% | 30% | 8.44% (active) | 23.4% | 19.4% | 12.5%
c1ccc(-c2ccc3c(c2)C2(CCNCC2)CN3)cc1 | 80.3% | 99.3% | 106% | 93.6% | 80.2% | 87.1% | 103% | 87.7%
CCOC(=O)c1cn2ncnc(Oc3ccc(NC(=O)NC4CC4)c(Cl)c3)c2c1C | 71.9% | 96.1% | 96.4% | 97.1% | 90.5% | 95.1% | 101% | 102%
Cc1cc(C)c2c(c1)N(C)c1ncnc(-n3c(C)nc4cc(C)ccc43)c1CC2C (stereo not given) | 48.9% | 59.2% | 2.51% (active) | 19.6% | 18.7% | 17.4% | 76.1% | 38.7%
O=C1Nc2ccc(Cl)cc2/C1=C/c1ccc[nH]1 | 13% | 48.7% | 96.5% | 112% | 16.2% | 87.1% | 65.8% | 13.5%
COC(=O)c1ccc2cc(OC)c(OC)cc2c1 | 96.1% | 90.5% | 98.8% | 99% | 92.2% | 95.6% | 98.8% | 108%
Fc1ccc2[nH]cc(-c3nc(-c4c[nH]c5c(Cl)nccc45)cs3)c2c1 | 35.1% | 75.1% | 60.4% | 2.51% (active) | 45.8% | 39.6% | 56.2% | 33.2%
COc1ccc(/C=N/Nc2c3ccccc3nc3ccccc23)cc1 | 87.5% | 92.2% | 97% | 97.7% | 81.9% | 97.4% | 105% | 91.4%
CCOC(=O)C1=C(CCl)N(C)C(=O)NC1c1ccc2c(c1)OCO2 (stereo not given) | 35.6% | 37.8% | 26.6% | 8.16% (active) | 51.8% | 19.1% | 94.6% | 73.1%
COc1cc2c(c(OC)c1OC)C(=O)CC(c1cccc(C(=O)Nc3ccccc3Br)c1)O2 (stereo not given) | 55.4% | 78.8% | 83.9% | 99.3% | 68.9% | 81.5% | 95% | 93.5%
COc1ccc2cc(C(=O)N3CCC([C@@H](C)C(=O)NCc4ccc5c(c4)OCO5)CC3)[nH]c2c1 | 17.3% [50 µM] | 16% [50 µM] | 65.9% [50 µM] | 103% [50 µM] | 46.8% [50 µM] | 33.6% [50 µM] | 83% [50 µM] | 79.1% [50 µM]
COc1ccc(/C=C2\CN(C(=O)C(Cl)Cl)C/C(=C\c3ccc(OC)c(OC)c3)C2=O)cc1OC | 0.33% (active) | -41% (active) | -34.3% (active) | -41.4% (active) | 0.517% (active) | -83.6% (active) | -95.5% (active) | -49.7% (active)
C#CCOc1cccc(Nc2ncnc3c2ncn3C2CCN(C(=O)CCl)C2)c1 (stereo not given) | -45.2% (active) | -62.5% (active) | -23.8% (active) | -64.2% (active) | -50.9% (active) | 1.32% (active) | -22.8% (active) | 23.7%
C[C@@H]1NC(=O)[C@H](Cc2ccccc2)N(Cc2cccnc2)C1=O | 94.6% | 73.2% | 104% | 97.2% | 91.5% | 71% | 106% | 103%
O=C(Nc1nc(Cl)nc(Nc2ccc(N3CCOCC3=O)cc2)n1)c1ccc(Cl)s1 | 71.7% | 106% | 96.4% | 76.1% | 59.1% | 84.3% | 82.3% | 90.6%
